Laboratory results reported in PubChem BioAssay.

Experiment: probe aCHRDL2 binding to arrayed compounds – biochemical, biotinylated probe, 635/667 nm fluorescence, primary screen (AID 1100)
Settings: small-molecule microarray, higher = more signal

Compound | composite z-score
CCOC(=O)C[C@H]1[C@H](OC(=O)c2ccc(-c3ccccc3)cc2)[C@@H](NC(=O)c2ccccc2)c2cc(OCCCO)ccc2N1C(=O)c1ccc2ccccc2n1 | 0.339
O=c1cccc(-c2ccccc2Cl)o1 | -0.456
C=CCC(OC(C)=O)[C@@H]1[C@@H](N(Cc2cc3ccccc3o2)C(=O)Cc2ccc(OC)cc2)c2cc(OCCCO)ccc2N1C(=O)c1ccc2ccccc2c1 (stereo not given in full) | 0.395
CS(=O)(=O)CCOC(=O)C1=CC(CCCO)=CC(c2ccc(CN3CCCC3)cc2)N(Cc2cccc(OC(F)(F)F)c2)C=C1C(=O)OCCS(C)(=O)=O (stereo not given) | 0.367
O=C1[C@@]23C=C(Br)[C@H](C[C@@H]2COC3)[C@]12CO2 | -0.188
O=C(CS)NCCCCCNC(=O)[C@H]1C[C@H]2C(=O)NCC(=O)N2[C@H]1c1ccc(O)cc1 | 0.699
CC(c1ccccc1)C(O)C1C=CC2C(=O)N(c3ccccc3)C(=O)C2N1Nc1ccccc1 (stereo not given) | 0.818
COC(=O)c1c(CC[C@@H](CO)NC(=O)NCCc2c[nH]c3ccccc23)oc(C(=O)Cc2ccccc2)c1C(=O)OC | -0.805
O=C(O)[C@H]1C[C@H]2C(=O)N3CCC[C@H]3C(=O)N2[C@H]1c1ccc(O)cc1 | 0.915
Cc1c(NC(=O)/C(C#N)=C/c2cccc([N+](=O)[O-])c2)c(=O)n(-c2ccccc2)n1C | -0.413
CCOC(=O)C1=CCC(c2ccc(F)cc2)N(S(=O)(=O)c2ccc(C)cc2)C1 (stereo not given) | 0.291
COC(=O)C(CC#Cc1ccc2c(c1)[C@]1(C(=O)N2)[C@H](c2ccc(O)cc2)N2[C@H](c3ccccc3)[C@H](c3ccccc3)OC(=O)[C@H]2[C@@H]1C(=O)N1CCN(c2ncccn2)CC1)C(=O)OC | 0.508
O=C1O[C@H](c2ccccc2)[C@H](c2ccccc2)N2[C@H]1[C@@H](C(=O)NC[C@H](O)c1ccccc1)[C@]1(C(=O)Nc3ccccc31)[C@H]2c1ccc(O)cc1 | 0.489
COCCOC(=O)N1C(=O)[C@@]2(c3cc(C#Cc4ccc(OC)cc4)ccc31)[C@H](c1ccc(O)cc1)N1[C@H](c3ccccc3)[C@H](c3ccccc3)OC(=O)[C@H]1[C@@H]2C(=O)Nc1nc2ccccc2s1 | 0.0407
CC(C)=CCCC(C)=CC(O)C1C=CC2C(=O)N(c3ccccc3)C(=O)C2N1Nc1ccc(C(C)C)cc1 (stereo not given) | 0.816
O=C(O)[C@H](Cc1ccccc1)n1cc(-c2ccccc2)nn1 | -0.367
COC(=O)C(CC#Cc1ccc2c(c1)[C@]1(C(=O)N2)[C@H](c2ccccc2OCCO)N2[C@H](c3ccccc3)[C@H](c3ccccc3)OC(=O)[C@H]2[C@@H]1C(N)=O)C(=O)OC | 0.862
[N-]=[N+]=Nc1ccccc1C[C@]1(C(=O)NCC(O)CO)N=C(c2ccc(OCCCO)cc2)O[C@H]1c1ccccc1 (stereo not given in full) | 0.965

Compound | composite z-score
Cc1ccc([C@H]2C(C(=O)O)=CCN2S(=O)(=O)c2ccc(C)cc2)cc1 | 0.761
[N-]=[N+]=Nc1ccccc1C[C@]1(C(=O)NCc2ccccc2)N=C(c2ccc(OCCCO)cc2)O[C@H]1c1ccccc1N=[N+]=[N-] | 0.778
CC(=O)NCCCC[C@@H]1NC(=O)[C@H]2C[C@@H](C(=O)O)[C@@H](c3ccc(O)cc3)N2C1=O | 0.372
COCCOC(=O)N1C(=O)[C@@]2(c3cc(C#CC4(O)CCCCCC4)ccc31)[C@H](C(=O)Nc1nc3ccccc3s1)[C@H]1C(=O)O[C@H](c3ccccc3)[C@H](c3ccccc3)N1[C@@H]2c1ccccc1OCCO | 0.365
COCC(=C=CC[C@H](O)c1cccc(OCCO)c1)C[C@H](O)c1cc(Cl)cc(Cl)c1O | -0.174
[N-]=[N+]=Nc1ccccc1[C@H]1OC(c2ccc(OCCCO)cc2)=N[C@@]1(Cc1ccccc1)C(=O)N1CCOCC1 | 1.08
CCCCC(O)C1C=CC2C(=O)N(C)C(=O)C2N1N1CCCCC1 (stereo not given) | 0.743
COc1ccc(NC(=O)O[C@H]2[C@H](OC(=O)c3cc4ccccc4[nH]3)[C@@H](OC(=O)c3cc4ccccc4[nH]3)[C@@H](OC)O[C@@H]2CO)cc1 | 0.358
CN1C(=O)C2C=CC(C(O)c3c(F)cccc3Cl)N(NC(=O)OC(C)(C)C)C2C1=O (stereo not given) | 1.09
O=C(CS)NCCCCCNC(=O)[C@@H]1C[C@@H]2C(=O)NCC(=O)N2[C@@H]1c1ccc(O)cc1 | 0.347
COc1ccccc1CN1C(=O)c2ccccc2[C@@]2(Cc3ccccc3N(CCCN(C)C)C2=O)[C@@H]1c1ccc(CO)cc1 | -0.649
[N-]=[N+]=NCc1ccccc1C[C@@]1(C(=O)NCC(O)CO)N=C(c2ccc(OCCCO)cc2)O[C@@H]1c1ccccc1 (stereo not given in full) | 1.22
CCOC(=O)[C@H]1C/C=C/C[C@H](C(=O)OCC)C(=O)O[C@H]2[C@@H](OC)O[C@H](CO)[C@@H](OC(=O)c3ccc(Br)cc3)[C@@H]2OC1=O | 0.44
O=C1OCC=C[C@H]2OC34C=CCN(Cn5nnc6ccccc65)C(=O)[C@H]3N(CCCCCO)C(=O)[C@@H]4[C@@H]12 (stereo not given in full) | 0.586
COCC(=C=CC[C@H](O)c1cccc(OCCO)c1)CCO | -0.101
O=C1NC(=O)C2C1C=CC(C(O)c1ccc(I)cc1)N2Nc1ccc(Cl)cc1Cl (stereo not given) | 1.08
COC(=O)[C@@]1(Cc2ccccc2)[C@H]2c3cc(C(=O)N(C)C)n(CCc4c[nH]c5ccc(O)cc45)c3C[C@H]2CN1C(=O)c1ccccc1 | 1.2
